Source: paper PMC4336329 (PLoS ONE, 2015)
The whole screen tested about 310,000 compounds, of which about 14,000 (4.5%) showed an effect of 50% or more. The effect is printed as a negative number. Shown is part of a subset that was picked to be rich in strong results.

Target: human ether-à-go-go-related gene (hERG) potassium channel (human, UniProt Q12809)
Test: primary screen, population patch clamp on CHO cells stably expressing hERG; higher = less effect of the substance
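Also: peak tail current of the secondary pulse compared with the same well before compound.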

Chain of human ether-à-go-go-related gene (hERG) potassium channel (Q12809 whole entry, looked up): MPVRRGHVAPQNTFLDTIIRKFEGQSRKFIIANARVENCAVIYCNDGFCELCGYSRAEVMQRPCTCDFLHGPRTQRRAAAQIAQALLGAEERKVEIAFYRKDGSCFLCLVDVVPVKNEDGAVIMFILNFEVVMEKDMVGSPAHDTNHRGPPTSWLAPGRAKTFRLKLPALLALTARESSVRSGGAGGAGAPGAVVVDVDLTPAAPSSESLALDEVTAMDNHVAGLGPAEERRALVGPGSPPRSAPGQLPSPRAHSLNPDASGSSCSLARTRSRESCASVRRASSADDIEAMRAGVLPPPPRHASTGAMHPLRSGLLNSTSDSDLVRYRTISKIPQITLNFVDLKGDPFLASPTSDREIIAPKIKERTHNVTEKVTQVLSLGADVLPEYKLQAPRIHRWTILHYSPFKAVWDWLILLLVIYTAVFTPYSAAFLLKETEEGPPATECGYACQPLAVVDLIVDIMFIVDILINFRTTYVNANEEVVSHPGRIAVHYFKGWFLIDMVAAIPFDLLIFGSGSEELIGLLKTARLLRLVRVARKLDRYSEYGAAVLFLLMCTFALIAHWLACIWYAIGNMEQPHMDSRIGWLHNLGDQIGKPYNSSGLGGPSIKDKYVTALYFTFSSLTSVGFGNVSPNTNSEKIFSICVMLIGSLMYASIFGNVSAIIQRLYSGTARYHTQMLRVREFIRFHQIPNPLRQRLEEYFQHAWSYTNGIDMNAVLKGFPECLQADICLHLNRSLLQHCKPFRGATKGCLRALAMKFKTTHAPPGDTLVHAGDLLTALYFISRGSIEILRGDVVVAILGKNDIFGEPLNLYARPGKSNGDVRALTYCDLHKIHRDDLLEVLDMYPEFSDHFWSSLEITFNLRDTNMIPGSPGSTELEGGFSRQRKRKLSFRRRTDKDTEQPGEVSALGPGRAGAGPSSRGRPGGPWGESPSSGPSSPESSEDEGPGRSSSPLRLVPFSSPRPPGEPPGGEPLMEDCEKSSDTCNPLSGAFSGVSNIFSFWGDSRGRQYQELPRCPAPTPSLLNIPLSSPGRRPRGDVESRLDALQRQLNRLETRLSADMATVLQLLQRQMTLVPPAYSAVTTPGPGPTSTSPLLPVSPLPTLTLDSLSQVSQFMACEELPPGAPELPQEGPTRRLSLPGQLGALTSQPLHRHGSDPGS

| Compound | hERG current change (%, negative = inhibition) at 10uM |
| --- | --- |
| COc1ccc(C(=O)Nc2nnc(S(=O)(=O)N3CCOCC3)s2)cc1 | -3.02% |
| Cc1cccc(NC(=O)c2ccccc2NC(=O)C(C)(C)C)n1 | -0.982% |
| CC(Sc1ccccc1)C(=O)NCC(c1ccco1)N1CCCCC1 (stereo not shown) | -9.36% |
| CCCCOCCCNC(=O)N[C@H](C(=O)OC)C(C)C | 10.7% |
| O=C(NCCN1CCCCC1)/C(=N\O)c1ccccc1 | 5.35% |
| Cc1nc2cc(C(=O)OCC(=O)Nc3cccc(Cl)c3)ccc2n1-c1ccccc1 | -13.6% |
| Cc1ccc(-n2nc3c(c2NC(=O)CC(C)C)CS(=O)(=O)C3)c(C)c1 | 25% |
| O=C(c1ccc(Cl)cc1)N1CCC(O)(CSc2ccccc2)CC1 | -38.1% |
| CN(C)S(=O)(=O)c1ccc(N2CCCC2)c(C(=O)NC2CCC(O)CC2)c1 (stereo not shown) | 13.2% |
| Br.N=c1n(CC(=O)c2ccc(Br)s2)c2ccccc2n1Cc1ccccc1 | -61.7% |
| N#C/C(=N\Nc1ccc([N+](=O)[O-])cc1)C(N)=S | 13.4% |
| O=C1N=C(N2CCN(c3cccc4ccccc34)CC2)S/C1=C/c1cccs1 | 11.9% |
| CCOC(=O)c1oc2ccccc2c1NC(=O)COC | -12.2% |
| O=[N+]([O-])c1ccccc1/C=N/NC1=NS(=O)(=O)c2ccccc21 | -1.94% |
| C/C(=N\NC(=O)c1c[nH]c2ccccc12)c1ccc2c(c1)OCO2 | 1.64% |
| COC(=O)CCC(=O)OC1(C)C(=O)C=C2C=C(C3CC3)N(C(CO)CO)C=C2C1=O (stereo not shown) | 5.72% |
| COc1ccc(-n2c(/C=C/c3ccc(O)cc3)nc3ccccc3c2=O)cc1 | -21.6% |
| C/C(=N/NS(=O)(=O)c1ccc(C)cc1C)c1ccc2c(c1)OCO2 | -2.58% |
| CCOc1ccc(C(=O)Nc2ccccc2CC)cc1[N+](=O)[O-] | -21.9% |
| O=C(Nc1cccc([N+](=O)[O-])c1)c1cccc(C(=O)Nc2cccc([N+](=O)[O-])c2)c1 | 24.1% |
| COC1CCN(C(=O)c2cc(COc3ccc(-n4cncn4)cc3)on2)CC1 | -18.6% |
| CCOCCCNC(=O)C(NC(=O)c1ccccn1)c1ccc(C)cc1 (stereo not shown) | -0.00042% |
| Cn1c(=O)c2c(ncn2CC(=O)N2CCN(c3ccc([N+](=O)[O-])cc3)CC2)n(C)c1=O | -72% |
| O=[N+]([O-])c1ccc(C(O)CN2CCN(Cc3ccccc3)CC2)cc1 (stereo not shown) | -73.4% |
| c1ccc(-c2[nH]ncc2CN2CCc3ccccc3C2)cc1 | -2.39% |
| O=C(CN1CCCCC1)Nc1ccccc1-c1ccccc1 | -9.07% |
| COc1ccc(C(=O)C2CCCN(Cc3cccc4c3OCO4)C2)cc1OC (stereo not shown) | -73.8% |
| Cc1ccc(S(=O)(=O)N(C)C)cc1NC(=O)CSc1nc2ccccc2[nH]1 | -29.4% |

| Compound | hERG current change (%, negative = inhibition) at 10uM |
| --- | --- |
| CCOC(=O)c1oc2cccc(O)c2c1CN1CCOCC1.Cl | -17.1% |
| O=C(Nc1ccc(Oc2ccccc2)nc1)C1CCN(Cc2cccc(F)c2)CC1 | -49.8% |
| O=S(=O)(c1ccc(NC(=S)Nc2ccc3c(c2)OCO3)cc1)N1CCOCC1 | 13.1% |
| O=C(CSc1nnc2ccc(-c3cccnc3)nn12)Nc1ccccc1 | -50.6% |
| CCOC(=O)C1CCCN(C(=O)c2sc3nc(C)nc(N4CCOCC4)c3c2C)C1 (stereo not shown) | -3.42% |
| O=C(N/N=C/c1c[nH]c2ccccc12)C1CC1c1ccccc1 (stereo not shown) | -4.47% |
| CCn1c(CNC(=O)COc2ccc(C(C)C)cc2)nnc1SCC(=O)NC1CCCCC1C (stereo not shown) | -16.8% |
| COc1ccc(CC(=O)NCC2CCCN(Cc3cc(OC)cc(OC)c3)C2)cc1 (stereo not shown) | -21% |
| CC(=O)Nc1ccc(NC(=O)COc2ncnc3ccccc23)cc1 | -7.63% |
| COC(=O)c1c(NC(=O)COC(=O)C2CCC2)sc(C)c1C | -13.4% |
| CCOC(=O)Nc1ccc2c(c1)ncn2C1CCCCC1 | -8.98% |
| O=S(=O)(Nc1nc2ccc(S(=O)(=O)N3CCCC3)cc2s1)c1ccc(F)cc1 | -2.68% |
| Cc1noc(NS(=O)(=O)c2ccc(N3CC(O)=C(c4ccccc4)C3=N)cc2)c1C | 20.5% |
| COc1ccc(OCC(=O)N2CC3(C)CC2CC(C)(C)C3)cc1 (stereo not shown) | -21.2% |
| Cc1ccc(S(=O)(=O)/N=C(/Nc2c(C)n(C)n(-c3ccccc3)c2=O)c2ccc(Cl)cc2)cc1 | -57% |
| CN(C)C(=C(C#N)C#N)N1CCN(c2ccc(Cl)cc2)CC1 | -48.3% |
| COc1cccc(CN2CCN(CC(=O)NCCc3ccccc3)CC2)c1 | -11.8% |
| O=C(CN1CCCCC1)N1CCCc2c1c(=O)oc1ccc(OCc3ccccc3)cc21 | -54.6% |
| CCOCCOc1nc2c(c(=O)n(C)c(=O)n2C)n1CCc1ccccc1 | 0.435% |
| O=C(Cn1cnc2c(oc3nc4c(cc32)CCCC4)c1=O)Nc1cccc(Cl)c1 | 16.2% |
| Clc1ccc(Nc2ccc(NCc3ccccc3)nn2)cc1 | -37.8% |
| O=C(CCN1C(=O)[C@@H]2Cc3ccccc3CN2C1=O)NCc1ccccc1 | -12% |
| O=C(CSCc1ccc([N+](=O)[O-])cc1)Nc1ccccc1C(=O)O | 24.7% |
| Cc1c(C(=O)OC(C)C)sc(NC(=O)c2cccnc2)c1C#N | 18.3% |
| CC(C)(C)NS(=O)(=O)c1cc(C(=O)O)ccc1Cl | 4.6% |
| O=[N+]([O-])c1cccc(S(=O)(=O)N/N=C/c2ccc(O)cc2)c1 | 1.14% |
| O=C(CNCC1(N2CCOCC2)CCCCC1)Nc1ccc(Cl)cc1 | -78.8% |
